Data as given in ChEMBL document CHEMBL5308504, “Tm Shift (DSF) assay results for EUbOPEN Chemogenomics Library” (2023).
“And” between values parts separate entries of the source, which are not always exact repeats. Identical values can stand only once.

Experiments:
Details in all cases: Compound concentration 20.0 uM, Protein concentration 2.0 uM, Result type QC Liability
[1] = biological target: Tyrosine-protein kinase ABL1 (Homo sapiens) (UniProt P00519)
[2] = biological target: Cyclin-dependent kinase 2 (Homo sapiens) (UniProt P24941)
[3] = biological target: Casein kinase I isoform delta (Homo sapiens) (UniProt P48730)
[4] = biological target: Glycogen synthase kinase-3 beta (Homo sapiens) (UniProt P49841)
[5] = biological target: Mitogen-activated protein kinase 1 (Homo sapiens) (UniProt P28482)
[6] = biological target: T1, Aurora kinase A (Homo sapiens) (UniProt O14965)
T1 sequence (whole entry): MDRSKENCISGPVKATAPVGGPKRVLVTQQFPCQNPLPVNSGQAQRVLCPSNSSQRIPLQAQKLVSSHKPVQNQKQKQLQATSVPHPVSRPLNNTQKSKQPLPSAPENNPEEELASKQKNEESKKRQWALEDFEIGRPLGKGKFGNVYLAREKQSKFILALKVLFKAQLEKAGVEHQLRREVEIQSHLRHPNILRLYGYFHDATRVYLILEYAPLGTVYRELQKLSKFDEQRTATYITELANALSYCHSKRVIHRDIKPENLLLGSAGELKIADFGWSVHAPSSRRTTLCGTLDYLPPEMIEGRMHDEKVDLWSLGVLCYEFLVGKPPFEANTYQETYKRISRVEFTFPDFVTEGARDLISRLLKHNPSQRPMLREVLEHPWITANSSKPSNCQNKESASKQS

Chain of Casein kinase I isoform delta (Homo sapiens) (P48730 whole entry, looked up, canonical isoform): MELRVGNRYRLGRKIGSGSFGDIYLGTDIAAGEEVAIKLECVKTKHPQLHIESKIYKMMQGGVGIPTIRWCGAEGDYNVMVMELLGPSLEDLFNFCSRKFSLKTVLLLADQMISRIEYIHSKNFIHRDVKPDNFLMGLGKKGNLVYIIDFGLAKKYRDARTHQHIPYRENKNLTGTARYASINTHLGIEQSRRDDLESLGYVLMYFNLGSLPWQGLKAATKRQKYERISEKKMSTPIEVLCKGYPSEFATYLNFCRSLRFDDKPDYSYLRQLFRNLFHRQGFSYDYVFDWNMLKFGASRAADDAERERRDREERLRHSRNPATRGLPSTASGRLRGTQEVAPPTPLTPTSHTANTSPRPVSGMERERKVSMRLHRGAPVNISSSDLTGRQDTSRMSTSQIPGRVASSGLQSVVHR
Chain of Tyrosine-protein kinase ABL1 (Homo sapiens) (P00519 whole entry): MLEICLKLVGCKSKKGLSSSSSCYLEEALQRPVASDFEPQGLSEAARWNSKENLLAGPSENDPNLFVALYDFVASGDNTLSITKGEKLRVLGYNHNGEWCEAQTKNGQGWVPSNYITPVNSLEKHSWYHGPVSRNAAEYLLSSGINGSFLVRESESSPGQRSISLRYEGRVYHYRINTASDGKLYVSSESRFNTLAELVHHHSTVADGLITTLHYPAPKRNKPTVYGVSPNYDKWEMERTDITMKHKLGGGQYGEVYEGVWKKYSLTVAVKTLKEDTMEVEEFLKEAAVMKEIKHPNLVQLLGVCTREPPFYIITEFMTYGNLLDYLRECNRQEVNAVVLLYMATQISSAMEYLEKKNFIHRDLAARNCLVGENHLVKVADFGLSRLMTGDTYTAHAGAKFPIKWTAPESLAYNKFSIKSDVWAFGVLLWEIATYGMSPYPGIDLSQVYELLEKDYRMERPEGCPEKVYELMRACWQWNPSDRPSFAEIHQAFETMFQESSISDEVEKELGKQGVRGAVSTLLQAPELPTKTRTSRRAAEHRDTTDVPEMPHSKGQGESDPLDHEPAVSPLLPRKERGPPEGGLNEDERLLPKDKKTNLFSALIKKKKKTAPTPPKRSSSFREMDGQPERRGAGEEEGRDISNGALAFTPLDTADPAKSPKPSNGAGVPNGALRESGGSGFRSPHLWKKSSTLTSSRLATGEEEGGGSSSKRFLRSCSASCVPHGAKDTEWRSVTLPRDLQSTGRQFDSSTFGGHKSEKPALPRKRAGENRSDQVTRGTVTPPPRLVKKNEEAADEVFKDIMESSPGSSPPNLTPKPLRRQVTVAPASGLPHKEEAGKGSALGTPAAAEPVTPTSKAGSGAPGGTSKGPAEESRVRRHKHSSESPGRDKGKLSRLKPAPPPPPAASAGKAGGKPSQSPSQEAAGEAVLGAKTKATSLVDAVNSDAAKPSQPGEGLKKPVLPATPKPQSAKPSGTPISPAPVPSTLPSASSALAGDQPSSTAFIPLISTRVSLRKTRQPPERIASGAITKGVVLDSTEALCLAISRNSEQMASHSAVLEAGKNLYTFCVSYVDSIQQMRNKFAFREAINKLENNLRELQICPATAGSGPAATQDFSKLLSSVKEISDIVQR
Chain of Glycogen synthase kinase-3 beta (Homo sapiens) (P49841 whole entry, looked up): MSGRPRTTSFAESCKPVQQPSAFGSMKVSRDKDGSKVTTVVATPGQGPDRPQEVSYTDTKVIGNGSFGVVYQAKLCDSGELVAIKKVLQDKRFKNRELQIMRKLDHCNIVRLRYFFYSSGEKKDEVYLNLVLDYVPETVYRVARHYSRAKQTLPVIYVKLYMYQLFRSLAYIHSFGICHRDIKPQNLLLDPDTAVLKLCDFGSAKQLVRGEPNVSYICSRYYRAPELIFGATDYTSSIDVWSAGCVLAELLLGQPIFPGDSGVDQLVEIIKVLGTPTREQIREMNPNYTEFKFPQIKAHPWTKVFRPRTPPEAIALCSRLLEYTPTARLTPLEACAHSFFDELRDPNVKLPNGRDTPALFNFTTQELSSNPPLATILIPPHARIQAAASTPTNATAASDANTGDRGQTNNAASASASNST
Chain of Mitogen-activated protein kinase 1 (Homo sapiens) (P28482 whole entry): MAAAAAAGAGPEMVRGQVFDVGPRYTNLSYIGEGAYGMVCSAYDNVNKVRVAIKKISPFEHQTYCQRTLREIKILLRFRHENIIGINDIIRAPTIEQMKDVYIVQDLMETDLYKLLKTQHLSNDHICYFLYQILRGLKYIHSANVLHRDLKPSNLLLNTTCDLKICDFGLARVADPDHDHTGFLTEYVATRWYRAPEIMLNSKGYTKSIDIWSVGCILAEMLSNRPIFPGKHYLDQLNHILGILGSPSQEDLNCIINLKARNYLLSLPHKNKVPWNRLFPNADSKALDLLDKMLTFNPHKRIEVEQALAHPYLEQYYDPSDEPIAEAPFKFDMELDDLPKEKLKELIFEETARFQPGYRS

SMILES	ΔTm [1]	ΔTm [2]	ΔTm [3]	ΔTm [4]	ΔTm [5]	ΔTm [6]
COc1cc(Cl)c(C(=O)N[C@@H](CN[C@H]2CC[C@@H](N)CC2)Cc2ccc(C#N)cc2)cc1-c1ccc(CN[C@H](C)c2ccc(C)cc2)o1	0.33 °C	0.42 °C	-0.07 °C	-0.81 °C	0.33 °C	0.07 °C
COCCNC1CCC(Nc2cc(-c3csc(NCC4(C#N)CCOCC4)n3)c(Cl)cn2)CC1 (stereo not given)	0.32 °C	1.7 °C	2.18 °C	6.51 °C	0.43 °C	1.44 °C
Cc1nsc(Nc2cnc(C(F)(F)F)cn2)c1C(=O)Nc1ccc(O[C@H]2CCCN(CC(F)(F)F)C2)nc1	0.72 °C	1.68 °C	0 °C	-3.09 °C	0 °C	2.24 °C
Cc1cn([C@H](C)CC#N)c(=O)c2cc(Cn3nc(C(F)F)cc3Cl)nn12	0.14 °C	-0.62 °C	-0.16 °C	-0.46 °C	0.16 °C	-1.16 °C
CC1(C)Oc2ncnc(N)c2N=C1c1ccc([C@H]2CC[C@H](CC(=O)O)CC2)cc1	0.89 °C	0.57 °C	-0.19 °C	0.61 °C	0.18 °C	0.25 °C
O=C(O)CCCCCC[C@@H]1C(=O)NC(=O)N1CCC(O)C1CCCCC1 (stereo not given in full)	0.19 °C	0.46 °C	-0.02 °C	0.34 °C	-0.39 °C	-0.24 °C
Nc1ncnc2c1c(I)cn2[C@@H]1O[C@H](CO)[C@@H](O)[C@H]1O	2.09 °C	6.73 °C	5.26 °C	2.65 °C	1.65 °C	2.13 °C
Cc1c(NC(=O)COc2ccc(Cl)cc2C(=O)c2cc(F)cc(C(F)(F)F)c2)ccc(C(=O)O)c1F	-0.06 °C and 0.75 °C	0.5 °C and 0.58 °C	0.18 °C and 0.09 °C	1.73 °C and 2.32 °C	0.12 °C and 0.93 °C	-0.24 °C and -1.26 °C
CCNc1ccc(-c2nn(-c3ccccc3C)c3c2C(C)Cc2nc(NC(=O)OC)sc2-3)cn1 (stereo not given)	0.34 °C	0.64 °C	0.19 °C	-0.97 °C	-0.13 °C	1.08 °C
CCC(F)(F)c1cc(N2CCC(S(C)(=O)=O)CC2)nc2sc(C(N)=O)c(N)c12	0.45 °C and 1.08 °C and 2.55 °C	0.38 °C and 0.74 °C and 0.49 °C	1.03 °C and 1.35 °C and 2.12 °C	0.35 °C and -0.21 °C and 1.09 °C	0.45 °C and 0.46 °C and 0.62 °C	0.98 °C and 0.42 °C and 1.33 °C
Cc1cn([C@@H](C)CC#N)c(=O)c2cc(Cn3nc(C(F)F)cc3Cl)nn12	0.12 °C	-0.57 °C	-0.18 °C	-0.66 °C	0.18 °C	-0.51 °C
Cc1cnc(-c2cnc(NCCNc3ccc(C#N)cn3)nc2-c2ccc(Cl)cc2Cl)[nH]1	0.86 °C	1.98 °C	1.3 °C	14.6 °C	1.17 °C	2.09 °C
C[C@@H]1CCNC(=O)c2cc3ccc(C(=O)Nc4nc5ccccc5n4CCCN(C)C)cc3n21	1.4 °C	0.73 °C	2.87 °C	0.5 °C	0.36 °C	3.79 °C
CN[C@@H](C)C(=O)N[C@H]1CN(C(=O)CC(C)C)CC[C@H]2CC[C@@H](C(=O)NC(c3ccccc3)c3ccccc3)N2C1=O	-0.01 °C	0.45 °C	0.05 °C	-0.59 °C	0.19 °C	0.17 °C
CCCCNc1ncc2c(-c3ccc(CN4CCN(C)CC4)cc3)cn([C@H]3CC[C@H](O)CC3)c2n1	11.7 °C	5.95 °C	2.72 °C	4.8 °C	0.43 °C	13.5 °C
N#Cc1ccc(C#CC[C@@H](C#N)NC(=O)[C@@H]2CCCCN2)cc1F	-0.78 °C	0.23 °C	0.14 °C	-0.69 °C	0.24 °C	-0.05 °C
CCCNc1ccc2ncc(-c3ccncc3)n2n1	5.22 °C	4.76 °C	5.6 °C	4.07 °C	1.16 °C	6.52 °C
Cc1cc(OCCC(C)(C)O)cc(C)c1-c1ccc(F)c2c1CC[C@H]2Oc1ccc2c(c1)OC[C@H]2CC(=O)O	-2.63 °C	-3.73 °C	-1.62 °C	-4.17 °C	-8.53 °C	-3.22 °C
CCN(C(=O)c1cc(F)ccc1Oc1cncnc1N1CC2(CCN(C[C@H]3CC[C@H](NS(=O)(=O)CC)CC3)CC2)C1)C(C)C	0.01 °C	0.94 °C	-0.25 °C	-0.47 °C	0.35 °C	-1.01 °C
N[C@@H](CC(=O)O)Cn1nnc(-c2ccc(Oc3ncc(Cl)cc3F)cc2)n1	0.91 °C	0.66 °C	-0.24 °C	0.34 °C	0.49 °C	-0.25 °C
COc1cc(N[C@@H]2CCCC[C@]2(O)C(F)(F)F)ccc1F	0.29 °C	0.72 °C	0.65 °C	-0.31 °C	0.4 °C	-1.49 °C
Cc1ncsc1-c1ccc(CNC(=O)[C@@H]2C[C@@H](O)CN2C(=O)[C@@H](NC(=O)C2(F)CC2)C(C)(C)C)c(OCCOc2ccc(CN3CCN(c4cc(-c5ccccc5O)nnc4N)CC3)cc2)c1	0.25 °C	4.72 °C	2.6 °C	9.47 °C	-1.54 °C	3.64 °C
CNC(=O)c1cc(C(=O)N[C@H]2[C@@H]3COC[C@@H]32)cc2c1O[C@H](CF)[C@H]2c1ccccc1	0.27 °C	0.34 °C	0.02 °C	-0.78 °C	0.3 °C	0.31 °C
CN(C)[C@H]1C[C@H](n2cnc(-c3ccc(F)cn3)c2-c2ccnc3[nH]ccc23)C1	0.17 °C	0.4 °C	4.93 °C	-0.83 °C	0.21 °C	-0.76 °C
COCCN1CCN(CCn2ccc(Nc3ncc4c(n3)-c3c(nn(C)c3-c3ccccc3)C[C@H]4C)n2)CC1	2.08 °C	3.1 °C	5.97 °C	0.86 °C	1.18 °C	2.79 °C
CC(=O)N1CCN([C@H]2CCC[C@@H](NC(=O)c3cc4c(F)ccc(C)c4[nH]3)C2)CC1	0.29 °C	0.89 °C	0.05 °C	-0.56 °C	0.42 °C	-0.61 °C

SMILES	ΔTm [1]	ΔTm [2]	ΔTm [3]	ΔTm [4]	ΔTm [5]	ΔTm [6]
Cn1cnc(Cn2ccc3ccc(CNCc4[nH]c5ccccc5c4[C@H]4NC(=O)c5ccc(O)cc54)cc32)c1	0.28 °C	-0.58 °C	0.32 °C	-0.76 °C	0.91 °C	0.59 °C
C[S+](C)[O-]	0 °C (2×) and 0.21 °C	0 °C (2×) and 0.78 °C	0 °C (2×) and 0.01 °C	0 °C (2×) and -0.51 °C	0 °C (2×) and 0.53 °C	0 °C (2×) and 0.05 °C
COc1ccc2c(O[C@@H]3C[C@H]4C(=O)N[C@]5(C(=O)NS(=O)(=O)C6(C)CC6)CC5/C=C\CCCCC[C@H](NC(=O)c5ccn(C)n5)C(=O)N4C3)cc(OC(C)C)nc2c1C (stereo not given in full)	-0.32 °C	-0.49 °C	-1.66 °C	-4.13 °C	-0.6 °C	-0.12 °C
O=C(Nc1cccc(Nc2nccc(Nc3cccc(C(F)(F)F)c3)n2)c1)C1CC1	1.63 °C	1.44 °C	1.09 °C	3.86 °C	0.42 °C	
O=C(Nc1cc2cc[nH]c(=O)c2cc1Cl)[C@H]1CNC[C@@H]1c1cccnc1	0.03 °C	0.53 °C	0.29 °C	-0.6 °C	0.49 °C	-0.12 °C
FC(F)c1cncc(-c2ccc3ncc4nnc(C5=CCCOCC5)n4c3c2)c1	0.89 °C	0.55 °C	0.33 °C	2.58 °C	0.41 °C	1.62 °C
CCCS(=O)(=O)N[C@H]1C[C@@H](N(C)c2ncnc3[nH]ccc23)C1	1.02 °C	0.96 °C	0.73 °C	1.39 °C	0.29 °C	3.25 °C
C[C@@H]1COCCN1c1cc(=O)n2c(n1)N(Cc1cncc(Cl)c1)[C@H](C(F)(F)F)CC2	0.53 °C	0.54 °C	0.16 °C	0.4 °C	0.34 °C	-0.23 °C
COc1cc(-c2nn([C@H]3CC[C@H](N4CCN(C(C)=O)CC4)CC3)c3ncnc(N)c23)ccc1NC(=O)c1cc2ccccc2n1C	14.2 °C	1.13 °C	21 °C	0 °C	3.54 °C	8.28 °C
COCCN(C)c1ccc(NC(=O)/C=C(\C)c2ccc3ccccc3c2)c(C(=O)O)c1	-1.57 °C	1.03 °C	1.4 °C	2.78 °C	-0.17 °C	1.7 °C
COc1cc2nc(C)nc(N[C@H](C)c3cc(N)cc(C(F)(F)F)c3)c2cc1O[C@H]1CCOC1	-0.37 °C	0.99 °C	0.27 °C	0.96 °C	0.04 °C	0.75 °C
Cn1cc(-c2ccc(N(C(=O)NCc3ccccc3)[C@H]3CC[C@H](Nc4ccc(C#N)cn4)CC3)cc2)ccc1=O	0.13 °C	0.7 °C	0.29 °C	0.01 °C	-0.4 °C	-0.15 °C
COc1c(OCCCN2CCOCC2)ccc2c1N=C(NC(=O)c1cnc(N)nc1)N1CCN=C21	0.09 °C	0.39 °C	0.2 °C	-1.01 °C	0.14 °C	-0.67 °C
CCCCC(C)(O)C/C=C/[C@H]1[C@H](O)CC(=O)[C@@H]1CCCCCCC(=O)O (stereo not given in full)	0.39 °C	0.57 °C	-0.02 °C	0.33 °C	-0.33 °C	-0.31 °C
CCN(C(=O)CO)[C@H]1CN(/C(=N\C#N)Nc2cccc(OC(F)F)c2)N=C1c1ccc(Cl)c(Cl)c1	0.46 °C	0.22 °C	0.23 °C	2.8 °C	-0.24 °C	0.87 °C
O=C1CN(c2ccccc2F)C(NCCN2CCOCC2)=C1c1nc2cc(Br)ccc2c(=O)[nH]1	0.38 °C	0.68 °C	0.32 °C	0.31 °C	0.23 °C	0.17 °C
COc1cc2nc(-c3cc(F)ccc3O)nc(N[C@@H]3CNC[C@H]3C(C)(C)O)c2cc1OC	2.31 °C	3.24 °C	4.64 °C	3.22 °C	3 °C	3.06 °C
O[C@]1(C(F)(F)F)CCCC[C@H]1Nc1ccc(F)cc1	0.25 °C	1.15 °C	0.07 °C	-0.77 °C	0.26 °C	0.42 °C
COc1cc(C(=O)NC2CCN(C)CC2)ccc1Nc1ncc2c(n1)N(C1CCCC1)CC(F)(F)C(=O)N2C	0.35 °C	0.09 °C	1.15 °C	-0.4 °C	0.38 °C	0.78 °C
Cc1cc2nc(N3CCC(C(=O)NC4CCCC4)CC3)n(C(C)C)c2cc1C	0.22 °C	0.23 °C	0.04 °C	0.31 °C	0 °C	0.01 °C
Cc1cc(CN(CC(=O)Nc2ccc(Cl)cc2Cl)C2CCCCC2)ccc1OCC(=O)O	-1.67 °C	-2.21 °C	-0.47 °C	-3.13 °C	-1.06 °C	-2 °C
CN[C@@H](C)C(=O)N[C@H](C(=O)N1CCC[C@H]1C(=O)N[C@H]1c2ccccc2C[C@H]1OCC#CC#CCO[C@@H]1Cc2ccccc2[C@@H]1NC(=O)[C@@H]1CCCN1C(=O)[C@@H](NC(=O)[C@H](C)NC)C1CCCCC1)C1CCCCC1	0.18 °C	-0.48 °C	0.49 °C	-1.17 °C	0.11 °C	-1.88 °C
COc1cc(O)c(C(CC(=O)N2C[C@H](C)C[C@H](C)C2)c2ccc3c(c2)OCO3)c(OC)c1 (stereo not given in full)	4.29 °C	0.29 °C	0.17 °C	1 °C	0.25 °C	0.33 °C
COc1cc(-c2cncc(-c3ccc(N4CCN(C(C)C)CC4)cc3)c2C)cc(F)c1C(=O)N1CCCC1	0.7 °C	0.41 °C	0.26 °C	-0.59 °C	0.53 °C	-0.62 °C
N#Cc1ccc(C#CC[C@@H](C#N)NC(=O)[C@H]2CCCCN2)cc1F	-0.48 °C	-0.17 °C	0.45 °C	-0.17 °C	-0.62 °C	-0.01 °C
